Test results as given in PubChem BioAssay.

Assay: fission yeast growth modulation, primary screen, strain 972, OD600, 24 h, no modulator (AID 1090);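 also: basal condition with compound alone and no growth modifier present; test concentration not given here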
Details: S. pombe 972 growth, higher = more signal, called active from +8 up or from −8 down

z-score, inactive:
O=C1O[C@H](c2ccccc2)[C@H](c2ccccc2)N2[C@H]1[C@@H](C(=O)NC[C@H](O)c1ccccc1)[C@]1(C(=O)Nc3ccc(C#CC4=CCCCC4)cc31)[C@H]2c1ccc(OCCO)cc1 1.64
COc1ccc(-c2ccccc2[C@@H]2N[C@H](C(=O)O)CC[C@H]2C)cc1 -0.572
CCOC(=O)C[C@H]1[C@H](OC(=O)c2cc3ccccc3oc2=O)[C@@H](NC(=O)C2CCCCC2)c2cc(OCCCO)ccc2N1C(=O)c1ccc2ccccc2n1 0.802
NC(=O)NCC#Cc1ccc2c(c1)[C@]1(C(=O)N2)[C@H](C(=O)N2CCCCCCC2)[C@H]2C(=O)O[C@H](c3ccccc3)[C@H](c3ccccc3)N2[C@@H]1c1ccccc1OCCO -3.26
Cc1ccc(N2C(=O)c3ccccc3[C@@H](C(=O)NCc3ccccc3)[C@@H]2c2ccc(CO)cc2)nc1 -0.242
COC(=O)C(CC#Cc1ccc2c(c1)[C@]1(C(=O)N2)[C@H](C(=O)N2CCCCCCC2)[C@H]2C(=O)O[C@H](c3ccccc3)[C@H](c3ccccc3)N2[C@@H]1c1ccc(O)cc1)C(=O)OC 0.0597
COc1ccc([Si](C)(C)[C@@H]2[C@@H](CCO)O[C@]3(C(=O)N(Cc4ccc(NC(=O)[C@H](C)O)cc4)c4ccccc43)[C@H]2C)cc1 -1.06
C=CCNC(=O)[C@@H]1[C@H]2C(=O)O[C@H](c3ccccc3)[C@H](c3ccccc3)N2[C@H](c2ccc(OCCO)cc2)[C@@]12C(=O)N(C(=O)OCCOC)c1ccc(C#CC3(O)CCCCCC3)cc12 -1.64
